Inhibition data for 64 compounds are collected here from PubChem BioAssay AID1626 (SRMLSC, 2009).

In all, about 220,000 compounds went through this assay and about 2,000 (0.91%) were called active. Not shown: some 2% with an inconclusive outcome. Not all results are given here. Results with a measured potency or affinity are listed apart. A number with no mark means an inactive call. Rule as the data show it: inconclusive = inhibition above about 80% without an active follow-up result; inactive = below that; test concentration not stated here.

A short description of the assay: M. tuberculosis H37Rv growth inhibitors, H37Rv strain (AID 1626).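 Also: bacteria incubated seven days before Alamar blue readout; 0% = bacteria only wells and 100% = bacteria with antibiotic wells.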 The settings on record: stronger effect = higher value, concentration not given here.
As to `Cc1ccc(CC(=O)NCc2ccc3c(c2)OCO3)cc1`, the inhibition is 23.6%.

Consider `O=C(O)C1(P(=O)(c2ccc(Cl)cc2)c2ccc(Cl)cc2)CC1`, for which the inhibition is 1.34%.

In the case of `CCc1ccc(OCC2c3cc(OC)c(OC)cc3CCN2C(=S)NCCOC)cc1` (centres undefined), the inhibition is 0.42%.

For the compound `CSc1nnc(CNC(=O)c2ccccc2)n1-c1cccc(C)c1`, the inhibition was -0.55%.

For `O=C(O)c1ccccc1N1C(=O)C2C3CCC(C3)C2C1=O` (centres undefined), the inhibition is -3.82%.

For `CSC1=NCCN1C(=O)c1c(F)cccc1Cl`, the inhibition was 1.18%.

Take `Cc1ccc(S(=O)(=O)N2CCOCC2)cc1C(=O)NCc1ccco1`: the inhibition is -8.9%.

For `Cc1cc2ccccc2n1CCNC(=O)COc1ccccc1`, the inhibition was 13.1%.

Turning to `O=C(COc1ccc2ccccc2c1)NCCn1ccc2ccccc21`, the inhibition was 9.42%.

As for `Cc1nn(CC(=O)Nc2ccc3c(c2)nc2n3CCN(C3CCCCC3)C2)c(=O)c2ccccc12`, the inhibition was -1.06%.

For `Cc1nn(Cc2ccc(Cl)c(Cl)c2)c(C)c1NC(=O)c1noc2c1CCCCC2`, the inhibition was -6.28%.

For `Cc1nc(-c2ccccn2)nc(SCC(=O)N2CCOCC2)c1Cl`, the inhibition was 3.81%.

In the case of `COc1ccc(C(=O)CSc2nnc(-c3ccccn3)n2Cc2ccco2)cc1`, the inhibition is -7.14%.

As to `Cc1nc2ccccc2nc1SCC(=O)c1ccccc1`, the inhibition was 8.55%.

As for `COc1ccc(C(=O)CSc2nnc3ccc(-c4ccccn4)nn23)cc1`, the inhibition is 2.65%.

Consider `Cn1c(SCC(=O)c2ccc(F)cc2)nc2cccnc21`, for which the inhibition is 3.26%.

Turning to `CCCc1nc(SCC(=O)c2ccc(F)cc2)c2ccccc2n1`, the inhibition is 8.42%.

In the case of `Cc1ccc(NC(=O)COC(=O)c2ccc([N+](=O)[O-])o2)cc1S(=O)(=O)N1CCCCC1`, the inhibition is 8.45%.

Turning to `O=C1c2ccccc2C(=O)N1CN(C(=O)c1ccccc1)c1ccc(O)cc1`, the inhibition is -0.6%.

As to `Cc1cccnc1CCNC(=O)CCc1nnc(-c2ccccc2)o1`, the inhibition was 5.3%.

On to `CCCN1CCN(C(=O)c2ccc(Sc3ccc(C)cc3)c(NC(C)=O)c2)CC1`, for which the inhibition is 3.99%.

For the compound `CC(C)(C)c1ccccc1OCCCCN1CCCC1`, the inhibition is 6.1%.

`CC(C)(C)c1ccccc1OCCN1CCCC1`: the inhibition is -0.65%.

`CNC(=O)NC(=O)COC(=O)c1ccc(-n2c(C)ccc2C)cc1`: the inhibition is 20.2%.

Regarding `CCOc1ccc(NC(=O)CSc2nnc(C3CC3)n2C)cc1`, the inhibition is 27.2%.

As to `Cc1ccc(S(=O)(=O)N(CCCO)Cc2cc3c(C)ccc(C)c3[nH]c2=O)cc1`, the inhibition is -4.12%.

Consider `c1ccc(CN2CCN(c3nc4ccccc4n4cnnc34)CC2)cc1`, for which the inhibition was 6.21%.

As for `c1ccc(CC2CCN(c3nc4ccccc4n4nnnc34)CC2)cc1`, the inhibition was 12.1%.

On to `O=C(Nc1cccc(C(F)(F)F)c1)C1CCCN1S(=O)(=O)c1cccc2cccnc12` (centres undefined), for which the inhibition was -8.3%.

Turning to `CCCNC(=O)c1ccc2c(=O)c(O)c(-c3ccc(OC)cc3)[nH]c2c1`, the inhibition is -8.43%.

As for `CCO[C@@H]1OC(C(=O)O)=C[C@H](C2CCCCC2)[C@H]1CCCO`, the inhibition is 6.74%.

Turning to `CCOC(=O)NCCOC(=O)Nc1ccc(Cl)cc1`, the inhibition was 2.79%.

For `CCCCOC(=O)Nc1cccc(C(=O)OCC)c1`, the inhibition is 4%.

As for `CCCCOC(=O)Nc1ccc(C(N)=O)cc1`, the inhibition was -2.7%.

`CCCOC(=O)c1ccc(NC(=O)c2cc(OC)c(OC)c(OC)c2Br)cc1`: the inhibition is -1.63%.

Regarding `CCCCOC(=O)Nc1ccc(C(=O)OC)cc1`, the inhibition is -7.29%.

`COc1ccc(NC(=O)c2ccc(Br)o2)cc1`: the inhibition is -11.7%.

`CCN(CC)c1ccc(NC(=O)c2ccc(Br)o2)cc1`: the inhibition was -1.94%.

Regarding `CCOC(=O)c1ccc(NC(=O)c2cc(OC)c(OC)c(OC)c2Br)cc1`, the inhibition is 30.9%.

Turning to `O=C1CCC2c3ccc4ccccc4c3CCN12` (centres undefined), the inhibition was -9.72%.

As for `O=C(O)c1ccccc1C(=O)NCc1cccnc1`, the inhibition was -5.59%.

With `COc1ccc(-n2c(C)nc3sc4c(c3c2=O)CCC4)cc1`, the inhibition was -4.02%.

For `COc1ccc(-n2c(NN)nc3sc4c(c3c2=O)CCCC4)cc1`, the inhibition was 9.05%.

On to `CNC(C)C#Cc1ccc2c(=O)c3cc(C)c(C)cc3oc2c1` (centres undefined), for which the inhibition was -0.56%.

As for `Cn1nc(C(=O)OCC(=O)Nc2ccc(S(N)(=O)=O)cc2)c2ccccc2c1=O`, the inhibition is 4.62%.

For the compound `COc1ccc(CCNC(=O)CSCc2ccc(F)cc2)cc1OC`, the inhibition was -4.44%.

`Cc1ccccc1OC(=O)CCC(=O)OCCCC(F)(F)C(F)(F)F`: the inhibition is -4.35%.

On to `COCCCN1CCN(C2Cc3ccccc3Sc3ccc(Cl)cc32)CC1` (centres undefined), for which the inhibition was 54.7%.

Regarding `c1ccc2c(c1)CC(N1CCCCC1)c1ccccc1N2` (centres undefined), the inhibition is -6.95%.

Turning to `CCc1nnc(NC(=O)CSc2nc3cc4c(cc3cc2CC)OCCO4)s1`, the inhibition is 7.01%.

In the case of `Cn1c(CN2CCOCC2)nnc1SCC(N)=O`, the inhibition was 7.64%.

In the case of `O=C(NCCSCc1c(F)cccc1Cl)c1ccc(CN2CCOCC2)cc1`, the inhibition was 0.75%.

`CC1CCN(S(=O)(=O)N2CCC(C(=O)O)CC2)CC1`: the inhibition was -4.2%.

For `C=CCNC(=O)NC(=O)CSc1nnc(C(F)(F)F)n1C`, the inhibition was -4.51%.

Consider `CCCc1cc(=O)oc2cc(OCC(=O)OC)cc(OCC(=O)OC)c12`, for which the inhibition was 6.75%.

Regarding `CCCCCCc1ccc(OCC(=O)O)cc1OCC(=O)O`, the inhibition was -14.7%.

Consider `Cn1c2ccc(F)cc2c2ncn(CC3CCCO3)c(=O)c21` (centres undefined), for which the inhibition was -14%.

As for `CCCCn1c(=O)c(C(=O)NCc2ccncc2)c(O)c2ccccc21`, the inhibition is -0.26%.

On to `CCCn1c(=O)c(C(=O)NCc2cccnc2)c(O)c2ccccc21`, for which the inhibition is -5.34%.

As for `CC(C)Cn1c(=O)c(C(=O)Nc2cnccn2)c(O)c2ccccc21`, the inhibition is -13.3%.

For `CCCCCn1c(=O)c(C(=O)NCc2ccncc2)c(O)c2ccccc21`, the inhibition was 41.4%.

On to `O=C(/C=C/c1ccco1)NC(=S)Nc1ccccn1`, for which the inhibition is 2.96%.

In the case of `COc1ccc(S(=O)(=O)N(C)C2CCN(C)CC2)cc1`, the inhibition is -0.56%.

As for `CC(=O)c1ccc(C(=O)N2CCC(CO)(Cc3cccc(C(F)(F)F)c3)CC2)cc1`, the inhibition was -0.21%.
